# Experimental data: PubChem BioAssay AID1491 (National Center for Advancing Translational Sciences (NCATS), 2009)
# Values joined by “and” are separate entries in the source; they are usually repeats but may differ in a detail not shown here. Equal entries are not always repeated. Results filed as inconclusive are left out. A call without a number means that no potency is given here. Active and inactive are the calls of the source. Calls follow the shape of the dose curve; as a rule, active = well fitted inhibition curve with a large enough effect in the main read-out, with a control signal flat; inconclusive = small, poorly fitted or top-dose-only effect, or a change in a side signal; inactive = flat fitted curve, though single readings scatter.
# Target: Neuropeptide S receptor (Homo sapiens) (UniProt Q6W5P4)
# Test: Confirmation Concentration-Response Assay for Antagonists of the Neuropeptide S Receptor: cAMP Signal Transduction
# Conditions: CHO-NPSR cells, cAMP TR-FRET, antagonist mode; series mostly up to 22.3 µM
# How it was run: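 LANCE TR-FRET cAMP read-out: 665/620 nm emission ratio, with the 620 nm donor channel also reported, after 2 h RT detection. Stably transfected CHO-NPSR cells got compound titrations and 100 nM NPS in stimulation reagent for 60 min at 37C. IC50 came from Hill fits.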
# Potency is read from the fitted curve at half-maximal effect.
# Chain of Neuropeptide S receptor (Homo sapiens) (Q6W5P4 whole entry, looked up): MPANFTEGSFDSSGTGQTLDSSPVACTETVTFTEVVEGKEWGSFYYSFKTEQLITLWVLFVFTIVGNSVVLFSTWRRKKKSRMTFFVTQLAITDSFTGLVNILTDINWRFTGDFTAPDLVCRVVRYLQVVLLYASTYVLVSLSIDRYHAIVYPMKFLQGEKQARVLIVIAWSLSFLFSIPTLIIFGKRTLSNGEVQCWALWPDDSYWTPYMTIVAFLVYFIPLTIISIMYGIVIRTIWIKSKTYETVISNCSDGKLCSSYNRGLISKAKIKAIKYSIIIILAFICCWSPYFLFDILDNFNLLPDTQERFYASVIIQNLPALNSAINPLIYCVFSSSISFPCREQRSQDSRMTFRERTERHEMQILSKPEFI
row,Compound,Potency
1,O=C(NCCCN1CCOCC1)c1cc2c(=O)[nH]c3ccccc3c2s1,inactive
2,N#CC1=C(NC=NCc2ccccc2)Oc2ccc3ccccc3c2C1c1ccccc1 (centres undefined),1.58 µM (active)
3,Cc1nnc(NC(=O)c2cccc(S(=O)(=O)N3CCc4ccccc43)c2)s1,inactive
4,O=C1CC(NCc2ccncc2)C(=O)N1c1ccccc1 (centres undefined),inactive
5,N=c1c2c(ccn1CCCc1ccccc1)Oc1ccc3ccccc3c1C2c1ccccc1 (centres undefined),1.58 µM (active)
6,Brc1ccc(CSc2ncn[nH]2)cc1,inactive
7,COCCCn1cnc2c(c1=O)c1nc3ccccc3nc1n2CCc1ccccc1,inactive
8,CS(=O)(=O)c1nc(-c2ccccc2)cc(C(F)(F)F)n1,7.94 µM (active)
9,COCCCn1c(SCc2cc(=O)[nH]c3ccccc23)nnc1-c1ccco1,inactive
10,Nn1c(COc2ccccc2)nnc1SCc1cc(=O)[nH]c2ccccc12,inactive
11,CC(=O)c1c(C(C)=O)c(C)n(NC(=O)c2cccnc2)c1C,inactive
12,CCOC(=O)CC(=O)Nc1ncnc2c1C(c1ccccc1)c1c(ccc3ccccc13)O2 (centres undefined),0.794 µM (active)
13,N#Cc1cnn(-c2ncnc3sc4c(c23)CCCC4)c1N,inactive
14,CC(=O)n1nc2nc(C)cc(C)c2c1N,inactive
15,NC(=S)N/N=C/c1ncc(C(F)(F)F)cc1Cl,inactive
16,N[C@@H](Cc1cc(I)c(Oc2ccc(O)c(I)c2)c(I)c1)C(=O)O,inactive
17,COc1ccc2nc(NC(=S)N(C)C)sc2c1,inactive
18,CN(C)c1ccc(N=Cc2ccco2)cc1,inactive
19,CCOC(=O)C1CCCN(c2ncnc3c2oc2ccccc23)C1 (centres undefined),50.1 µM (active) and 12.6 µM (active)
